Laboratory results as given in PubChem BioAssay (Tox21).
Several values for one entry are separate records, joined by “and”; a condition that tells them apart may be missing. Equal values may be shown once. Records with an inconclusive call do not appear. Where a structure was tested more than once in an assay, its records may differ in their call. Activity calls are given as the source filed them. Unless noted, calls come from the whole dose curve; as a rule, active = well fitted curve in the direction sought with a large enough effect in the repeat runs; inconclusive = weak or mixed curves; inactive = no such curve, though single readings can be large; an effect the other way counts as inactive or inconclusive.

Key:
[1] = qHTS assay for small molecule agonists of the p53 signaling pathway (AID 651631; calls by dose curve; note: nearly all actives have a fitted effect of over 15% in size; note: potency is the fitted concentration of half-maximal effect)
In short: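 HCT-116 cells carrying a beta-lactamase reporter under p53 response elements were dosed with compound for 16 h at 37 °C. LiveBLAzer B/G FRET substrate was then added for 2 h at room temperature, and fluorescence intensity was read to detect pathway agonism.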

[2] = qHTS assay for small molecule agonists of the p53 signaling pathway - cell viability (AID 651633; calls by dose curve; note: nearly all actives have a fitted effect of over 30% in size; note: potency is the fitted concentration of half-maximal effect)
In short: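 p53RE-bla cells were treated with compound for 16 hours at 37 C. Cytotoxicity was then measured as CellTiter-Glo luminescence after 30 min at room temperature.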

[3] = qHTS assay for small molecules that induce genotoxicity in human embryonic kidney cells expressing luciferase-tagged ATAD5 - cell viability (AID 651634; calls by dose curve; note: nearly all actives have a fitted effect of over 25% in size; note: potency is the fitted concentration of half-maximal effect)
In short: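 Seeding of 2,000 HEK293T ATAD5-luciferase cells per well preceded pin-tool compound transfer. Plates sat 15.5 hr at 37C under 5% CO2, then fluorescence was read after 30 min with CellTiter-Fluor.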

[4] = qHTS assay for small molecule disruptors of the mitochondrial membrane potential - cell viability (AID 720634; calls by dose curve; note: nearly all actives have a fitted effect of over 20% in size; note: potency is the fitted concentration of half-maximal effect)
In short: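 Measuring cytotoxicity alongside mitochondrial potential, the screen quantified ATP by luminescence in HepG2 cells after 1 hr compound incubation and a 30 min room-temperature CellTiter-Glo step.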

[5] = qHTS assay to test for compound auto fluorescence at 460 nm (blue) in HEK293 cells (AID 720678)
In short: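 After cell attachment (4-5 hr, 37C), compounds were pinned onto HEK293 monolayers in 10% dialyzed FBS medium. The blue channel (405/460 nm) was read following overnight culture. Equivalency was calculated against triamterene.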

[6] = qHTS assay to test for compound auto fluorescence at 590 nm (red) in HEK293 cells (AID 720679)
In short: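 Plates of HEK293 cells (10% dialyzed FBS) are treated with 23 nL compound or DMSO vehicle after a 4-5 hr attachment period, incubated overnight at 37C, and read for red fluorescence at 540/590nm.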

[7] = qHTS assay to test for compound auto fluorescence at 535 nm (green) in HEK293 cells (AID 720680)
[8] = qHTS assay to test for compound auto fluorescence at 460 nm (blue) in HEK293 cell free culture (AID 720681)
In short: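 Compounds were added to cell-free DMEM with 10% FBS and fluorescence read directly. The blue channel used 405 nm excitation and 460 nm emission, with triamterene as the reference fluorophore.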

[9] = qHTS assay to test for compound auto fluorescence at 535 nm (green) in HEK293 cell free culture (AID 720682)
In short: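 Green-label autofluorescence (485 nm excitation, 535 nm emission) measured on compound added to cell-free culture medium (DMEM, 10% FBS). Output is expressed relative to fluorescein.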

[10] = qHTS assay to test for compound auto fluorescence at 590 nm (red) in HEK293 cell free culture (AID 720683)
In short: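 Cell-free wells of DMEM with 10% FBS received compound, and intrinsic fluorescence was read at excitation/emission 540/590 nm. Values expressed as equivalence to Rose Bengal sodium.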

[11] = qHTS assay to test for compound auto fluorescence at 590 nm (red) in HepG2 cell free culture (AID 720684)
In short: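 Compound was pinned into wells holding MEM with 10% FBS and no cells, and red fluorescence was read at Ex/Em 540/590 nm. Signal is expressed as auto fluorescence equivalency relative to Rose Bengal sodium.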

[12] = qHTS assay to test for compound auto fluorescence at 460 nm (blue) in HepG2 cell free culture (AID 720685)
In short: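 Compound (23 nL) or DMSO pinned into cell-free MEM with 10% FBS; blue fluorescence read at 405/460 nm excitation/emission, expressed as auto-fluorescence equivalency to triamterene.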

[13] = qHTS assay to test for compound auto fluorescence at 535 nm (green) in HepG2 cell free culture (AID 720686)
[14] = qHTS assay to test for compound auto fluorescence at 460 nm (blue) in HepG2 cells (AID 720687)
In short: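 HepG2 cells in MEM with 10% FBS, attached overnight at 37 C, were exposed to compound or DMSO for 1 hr at 37 C, 5% CO2. Blue fluorescence was read at 405/460 nm, with triamterene as reference fluorophore.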

[15] = biological target: Glucocorticoid receptor (Homo sapiens) (UniProt P04150); experiment: qHTS assay to identify small molecule agonists of the glucocorticoid receptor (GR) signaling pathway (AID 720691; active = well fitted activation curve with a large enough effect in the signal ratio in the repeat runs, not every such curve was filed as active; the % refers to the signal ratio)
In short: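 Reporter read-out: fluorescence intensity following 2 h room-temperature LiveBLAzer B/G FRET substrate loading. Prior step: GR-bla HeLa cells held 4 h, then treated 18 h at 37 C.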

[16] = biological target: Glucocorticoid receptor (Homo sapiens) (UniProt P04150); experiment: qHTS assay to identify small molecule antagonists of the glucocorticoid receptor (GR) signaling pathway (AID 720692; active = well fitted inhibition curve with a large enough effect in the signal ratio in the repeat runs, not every such curve was filed as active; the % refers to the signal ratio; note: potency is the fitted concentration of half-maximal effect)
In short: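 Dexamethasone (5 nM final) stimulated a stably integrated GRE-beta-lactamase reporter in HeLa cells during 18 h co-incubation with compounds; signal was quantified as fluorescence intensity of B/G FRET substrate after 2 h.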

[17] = qHTS assay for small molecules that induce genotoxicity in human embryonic kidney cells expressing luciferase-tagged ATAD5 (AID 651632); note: nearly all actives have a fitted effect of over 15% in size
In short: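 Reporter cells (HEK293T) express luciferase-tagged ATAD5, a protein that accumulates after DNA damage. Treat 16 hr at 37C/5% CO2, add Amplite, wait 30 min at RT, and read luminescence.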

[18] = qHTS assay for small molecule disruptors of the mitochondrial membrane potential (AID 720635); note: potency is the fitted concentration of half-maximal effect
In short: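 HepG2 cells exposed to compound 1 hr at 37C, then Mito-MPS dye 30 min. Ratio read of aggregate (540/590 nm) versus monomer (490/535 nm) fluorescence.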

[19] = qHTS assay to test for compound auto fluorescence at 535 nm (green) in HepG2 cells (AID 720675)
[20] = qHTS assay to test for compound auto fluorescence at 590 nm (red) in HepG2 cells (AID 720674)
In short: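 Seeding: 2,000 HepG2 cells/well, MEM/10% FBS, overnight 37 C. Dosing: compound vs DMSO. Incubation: 1 hr, 37 C, 5% CO2. Read: fluorescence 540 ex/590 em, Rose Bengal sodium as red reference.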

Measured: Potency

Glucocorticoid receptor (Homo sapiens), sequence (P04150 whole entry, looked up): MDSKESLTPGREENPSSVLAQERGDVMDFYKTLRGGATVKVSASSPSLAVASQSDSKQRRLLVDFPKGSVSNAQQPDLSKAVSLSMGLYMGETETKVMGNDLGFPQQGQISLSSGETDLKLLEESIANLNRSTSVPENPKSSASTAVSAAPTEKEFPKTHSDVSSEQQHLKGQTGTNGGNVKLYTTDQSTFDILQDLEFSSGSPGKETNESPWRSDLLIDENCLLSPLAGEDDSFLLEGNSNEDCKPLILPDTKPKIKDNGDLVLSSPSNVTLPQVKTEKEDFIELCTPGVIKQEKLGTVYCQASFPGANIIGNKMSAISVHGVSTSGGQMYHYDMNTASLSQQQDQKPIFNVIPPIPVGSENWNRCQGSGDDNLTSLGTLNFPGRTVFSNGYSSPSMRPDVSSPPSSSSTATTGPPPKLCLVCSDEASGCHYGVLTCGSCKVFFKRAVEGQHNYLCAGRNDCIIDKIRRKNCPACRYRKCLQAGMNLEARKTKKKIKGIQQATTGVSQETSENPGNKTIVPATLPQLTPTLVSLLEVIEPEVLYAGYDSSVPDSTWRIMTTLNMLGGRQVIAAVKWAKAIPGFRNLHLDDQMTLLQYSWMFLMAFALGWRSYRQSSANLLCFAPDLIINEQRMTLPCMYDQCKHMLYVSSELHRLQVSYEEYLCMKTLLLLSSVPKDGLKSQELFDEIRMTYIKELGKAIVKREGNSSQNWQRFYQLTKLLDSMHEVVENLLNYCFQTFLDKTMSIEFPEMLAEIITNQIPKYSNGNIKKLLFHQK

CCOP(=S)(OCC)OP(=S)(OCC)OCC
not listed: [17] | [18] | [19] | [20]
inactive: all other assays above

Brc1ccc(Br)cc1
not listed: [5] | [20]
inactive: all other assays above

Clc1cccc(C(Cl)(Cl)Cl)n1
not listed: [15] | [16] | [18] | [19]
inactive: all other assays above

COC(=O)Nc1nc2ccccc2[nH]1
active: [1] 7.7 µM and 13.7 µM
not listed: [5] | [18] | [19] | [20]
inactive: all other assays above

Clc1cccc(Cl)c1
not listed: [1]
inactive: all other assays above

CCC[CH2][Sn]([Cl])([CH2]CCC)[CH2]CCC
active: [2] 687 nM and 1.22 µM | [3] 612 nM and 3.06 µM | [4] 1.73 µM and 4.86 µM | [18] 61.3 nM and 122 nM
not listed: [1] | [15] | [16]
inactive: all other assays above

CC(O)CN(CC(C)O)CC(C)O (stereo not given)
not listed: [17] | [19] | [20]
inactive: all other assays above

CCNCC
not listed: [1]
inactive: all other assays above

C[N+](C)(C)C
not listed: [4] | [15] | [16] | [18] | [20]
inactive: all other assays above

ClC(Cl)=C(Cl)C(Cl)=C(Cl)Cl
not listed: [1]
inactive: all other assays above

O=C1Nc2ccc(Cl)cc2C(c2ccccc2)=NC1O (stereo not given)
not listed: [5] | [15] | [16] | [18] | [19]
inactive: all other assays above

COc1ccc(CO)cc1
not listed: [17]
inactive: all other assays above

COc1ccc(C=O)cc1OC
not listed: [5] | [15] | [16] | [18]
inactive: all other assays above

CN(C)c1nc(=O)n(C2CCCCC2)c(=O)n1C
not listed: [1] | [5] | [15] | [16]
inactive: all other assays above

COP(=S)(OC)Oc1ccc(S(=O)(=O)N(C)C)cc1
not listed: [18]
inactive: all other assays above

Nc1ncn[nH]1
not listed: [1]
inactive: all other assays above

COP(=O)(NC(C)=O)SC (stereo not given)
not listed: [5] | [18] | [19]
inactive: all other assays above

CNC(=O)CSP(=S)(OC)OC
not listed: [1] | [5] | [15] | [16]
inactive: all other assays above

CCCCC(C#N)(Cn1cncn1)c1ccc(Cl)cc1 (stereo not given)
not listed: [5] | [18] | [19] | [20]
inactive: all other assays above

O=C1C(Cl)=C(Cl)C(=O)c2ccccc21
active: [2] 6.88 µM and 21.7 µM | [4] 13.7 µM and 15.4 µM | [18] 3.87 µM and 4.86 µM
not listed: [1] | [5] | [15] | [16]
inactive: all other assays above

CC(C)(c1ccccc1)c1ccc(O)c(C(C)(C)c2ccccc2)c1
active: [2] 13.6 µM and 30.6 µM | [3] 60.6 µM | [18] 1.52 µM and 2.43 µM
not listed: [1] | [4] | [15] | [16]
inactive: all other assays above

C[N+](C)(C)CC(=O)O
not listed: [1] | [15] | [16] | [18] | [20]
inactive: all other assays above

CCCCCCCC[N+](C)(CCCCCCCC)CCCCCCCC
active: [2] 10.8 µM and 24.4 µM and 24.3 µM | [3] 21.6 µM and 19.3 µM | [4] 27.3 µM and 54.5 µM | [18] 1.72 µM and 770 nM and 2.43 µM
not listed: [1] | [5] | [15] | [16] | [19]
inactive: all other assays above

CC(C)(c1ccccc1)c1ccc(O)cc1
48.2 µM (active) and inactive: [4]
active: [18] 3.04 µM and 3.86 µM | [16] 48.6 µM and 54.9 µM
not listed: [1] | [2] | [15] | [20]
inactive: all other assays above

Cl
not listed: [1] | [2] | [4] | [15] | [16] | [17] | [18] | [19]
inactive: all other assays above

O=C(O)CF
not listed: [1] | [15] | [16] | [20]
inactive: all other assays above

CC(C)(O)C(=O)Nc1ccc([N+](=O)[O-])c(C(F)(F)F)c1
active: [18] 15.7 µM and 17.8 µM
not listed: [1] | [4] | [15] | [16] | [19]
inactive: all other assays above

Cc1cc(Cl)ccc1N=CN(C)C
not listed: [1] | [15] | [16] | [20]
inactive: all other assays above

COP(=S)(OC)Oc1ccc(Sc2ccc(OP(=S)(OC)OC)cc2)cc1
active: [4] 61.1 µM | [18] 24.8 µM and 30.6 µM
not listed: [1] | [15] | [16] | [20]
inactive: all other assays above

O=S(=O)(O)C(F)(F)C(F)(F)C(F)(F)C(F)(F)C(F)(F)C(F)(F)C(F)(F)C(F)(F)F
inactive and 48.6 µM (active): [2]
not listed: [1] | [4] | [15] | [16] | [18]
inactive: all other assays above

C=CC(Cl)CCl (stereo not given)
not listed: [1] | [4] | [18] | [19] | [20]
inactive: all other assays above

O=[N+]([O-])/N=C1\NCCN1Cc1ccc(Cl)nc1
not listed: [1] | [19]
inactive: all other assays above

CCCCCCCCCc1ccc(O)cc1
active: [4] 17.4 µM | [18] 6.18 µM
not listed: [1] | [2] | [3] | [15] | [16] | [20]
inactive: all other assays above
